Inconclusive results are not listed. Calls of active or inactive are those of the source. Calls come from the whole dose curve; as a rule, active = well fitted inhibition curve with a large enough effect; inconclusive = small, poorly fitted or top-dose-only effect; inactive = no such curve, though single readings can be large or run the other way.
Potency is the fitted concentration of half-maximal effect.

A short description of this test: qHTS Screen of the MIPE 4.0 Collection Against Ewings Sarcoma (RDES) (AID 1259252). Note: nearly all actives have a fitted effect of over 35% in size. Particulars: RD-ES Ewing sarcoma viability, CellTiter-Glo, 48 h; series mostly up to 45.8 µM. The source says: There is a large unmet medical need for treatments for Ewing sarcoma, a pediatric sarcoma. We sought to identify compounds that inhibited Ewing sarcoma cells in vitro with the goal to then test promising drugs in two drug combinations in vitro to look for synergistic drug combinations. Promising combinations would then proceed to additional validation, including in vivo testing.
Using the NCATS developed oncology compound library called the Mechanism of Interrogation Plate (MIPE), four Ewing sarcoma cell lines were evaluated (TC32, TC71, RDES, EW8). Compounds, in a 12-point titration series, were incubated with cells for 48 hours and the read out was cell viability (CellTiter-Glo from Promega). These initial experiments were used to select appropriate concentrations of each single agent for subsequent two-drug matrix combinations such that the concentrations in the matrices would span both activity and non-activity.
Cells, in the log phase of growth, were seeded in 5 uL of RPMI plus 5% FBS, […] L-glutamine, 100 U/ml penicillin and 100 ug/ml streptomycin into 1536-well solid-bottom white tissue culture treated Greiner Bio One Plates (789173-F) using a MultiDrop Combi (Thermofisher Scientific) dispenser and a small sterile cassette. One column was media alone to be used as a :"no cells" control. The plates were then covered with sterilized stainless steel gasketed lids from Kalypsys. After allowing cells to attach for 4 hours, 23 nL of test compound or control (negative control DMSO and positive control 9.2 uM Bortezomib-final) were added from a 1536-well polypropylene compound source plate to each well using a 1536 head pin tool from Kalypsys. Cells were then incubated for 48 hours at 37C, 95% relative humidity and 5% CO2. After 48 hours, plates were removed from the incubator and 3 uL of CellTiter-Glo (Promega) was added using an Aurora Flying Reagent Dispenser Bioraptor. Plates were incubated at room temperature for 10 minutes prior to reading the luminescence on the Viewlux (PerkinElmer). The relative luciferase units are used to calculate the percent activity using the activity of DMSO in the cells and no cells columns for normalization of no inhibition and full inhibition respectively.
Background: qHTS replaces the single test concentration by a dilution series.
Take `COc1cc(=C2C=c3ccccc3=N2)[nH]c1=Cc1[nH]c(C)cc1C`: the Potency was 1.87 µM (active).

Regarding `COc1cc2c(Oc3ccc(NC(=O)C4(C(=O)Nc5ccc(F)cc5)CC4)cc3F)ccnc2cc1OCCCN1CCOCC1`, the Potency was 16.6 µM (active). As to `CN1c2cc(O)c(N=NC(N)=O)cc2CC1S(=O)(=O)O` (stereo not given), the Potency entry was “inactive”. As for `CC[C@H]1CN2CCc3cc(OC)c(OC)cc3[C@H]2C[C@@H]1C[C@@H]1NCCc2cc(OC)c(OC)cc21`, the Potency was 0.0935 µM (active). Turning to `Cn1cc(-c2ccncc2)c(-c2ccc(OCc3ccc4ccccc4n3)cc2)n1`, the Potency is 16.6 µM (active). On to `O=C(O)CCCc1c[nH]c2ccccc12`, for which the Potency entry is “inactive”. For `Cc1cc(Nc2cc(N3CCN(C)CC3)nc(C=Cc3ccccc3)n2)n[nH]1` the value was 5.4 µM (active); for `CCOc1cc2ncc(C#N)c(Nc3ccc(F)c(Cl)c3)c2cc1NC(=O)C=CCN(C)C`, 0.105 µM (active). Take `CCN(CC)CCNC(=O)c1ccc2nc(-c3ccccc3)c(-c3ccc(CN4CCC(n5c(=O)[nH]c6ccccc65)CC4)cc3)nc2c1`: the Potency was 23.5 µM (active). For `CC(C)=CCCC(C)=CCCC(C)=CCSc1ccccc1C(=O)O`, the Potency is 2.35 µM (active). Take `c1ccc2c(CCNc3ccc(Nc4ccncc4)cc3)c[nH]c2c1`: the Potency is 16.6 µM (active). As for `CC(=O)OCC(=O)[C@@]1(O)[C@H](C)C[C@H]2[C@@H]3C=C(C)C4=Cc5c(cnn5-c5ccccc5)C[C@]4(C)[C@@H]3[C@@H](O)C[C@@]21C`, the figure is 6.62 µM (active).

As for `CC(=O)SC[C@@H](C)C(=O)N1CCC[C@H]1C(=O)N[C@@H](Cc1ccccc1)C(=O)O`, the Potency entry is “inactive”. On to `CN[C@H]1CCc2cc(OC)c(OC)c(OC)c2-c2ccc(OC)c(=O)cc21`, for which the Potency was 0.0021 µM (active). With `COc1cc2c(NC3CCN(C(C)C)CC3)nc(C3CCCCC3)nc2cc1OCCCN1CCCC1`, the Potency is 7.43 µM (active). For `Cn1c2cc(S(C)=O)sc2c2cnn(Cc3cccc(N)c3)c(=O)c21` (stereo not given), the Potency entry was “inactive”. In the case of `CC(C)(O)c1cc2nc(-c3cnc(N)nc3)nc(N3CCOCC3)c2s1`, the Potency was 0.059 µM (active).

With `CNC(=O)c1cc(Oc2ccc(NC(=O)Nc3cc(C(C)(C)C)nn3-c3ccc4ncccc4c3)c(F)c2)ccn1`, the Potency was 20.9 µM (active). For `O=c1[nH]c(=O)n(C2CCCO2)cc1F` (stereo not given) the value was “inactive”. For `COc1cccc2c(NCc3ccccc3)nc(-n3c(N)nc4ccccc43)nc12`, the Potency is 8.33 µM (active). As to `C[C@@H](Oc1cc(-n2cnc3ccc(CN4CCN(C)CC4)cc32)sc1C(N)=O)c1ccccc1C(F)(F)F`, the Potency is 0.0935 µM (active). As for `CC(C)(C)NC(=O)[C@H]1CN(Cc2cccnc2)CCN1C[C@@H](O)C[C@@H](Cc1ccccc1)C(=O)N[C@H]1c2ccccc2C[C@H]1O`, the Potency is 1.05 µM (active). Turning to `CCCNC(=O)Nc1ccc(Oc2ncnc3cc(OC)c(OC)cc23)cc1Cl`, the Potency result was “inactive”. For `CC(C)c1ccc(Cn2ccc3c4c(N)nc(NC5CC5)nc4ccc32)cc1` the value was 9.35 µM (active); for `C[C@@H](Oc1cc(-c2cnn(C3CCNCC3)c2)cnc1N)c1c(Cl)ccc(F)c1Cl`, 16.6 µM (active); for `CC(=O)c1c(C)c2cnc(Nc3ccc(N4CCNCC4)cn3)nc2n(C2CCCC2)c1=O`, 18.7 µM (active). `CC(C)[C@H](C(=O)Nc1ccc(C(=O)NO)cc1)c1ccccc1`: the Potency was 0.833 µM (active). Consider `O=c1[nH]nc(Sc2ncc([N+](=O)[O-])s2)n1-c1ccc2c(c1)OCCO2`, for which the Potency is 7.43 µM (active). For `Cn1c(=O)n(-c2ccc(C(C)(C)C#N)cc2)c2c3cc(-c4cnc5ccccc5c4)ccc3ncc21` the value was 0.0469 µM (active); for `CNC(=O)c1ccc(-c2cnc3ncc(Cc4ccc5ncccc5c4)n3n2)cc1F`, “inactive”.

Take `CC(O)C1C(=O)N2C(C(=O)O)=C(SC3CNC(C(=O)N(C)C)C3)C(C)C12` (stereo not given): the Potency result is “inactive”. As for `C[C@@H]1COC(Nc2ccc3ncnc(Nc4ccc(OCc5nccs5)c(Cl)c4)c3c2)=N1`, the figure is 2.64 µM (active); as for `C1=CCOCc2cc(ccc2OCCN2CCCC2)Nc2nccc(n2)-c2cccc(c2)OCC1`, 5.9 µM (active). Turning to `O=C(O)Cn1nnc(-c2cc(N3CCC(Oc4cc(F)ccc4Br)CC3)no2)n1`, the Potency result was “inactive”.

For the compound `C[C@]12CC[C@H](O)CC1=CCC1C2CC[C@]2(C)C(n3cnc4ccccc43)=CCC12` (stereo not given in full), the Potency entry is “inactive”. For `N#Cc1c(O)c2c(-c3ccc(-c4ccccc4O)cc3)csc2[nH]c1=O`, the Potency is 14.8 µM (active). As for `CC(=O)OCCN1C(=O)c2c(C)nc3ccc(S(=O)(=O)N4CCOCC4)cc3c2C1=O`, the entry is “inactive”; as for `Cc1ccc(C(=O)Nc2ccc(CN3CCN(C)CC3)c(C(F)(F)F)c2)cc1C#Cc1cnc2cccnn12`, 5.26 µM (active).

On to `Cn1c(CNc2ccc(C(=N)N)cc2)nc2cc(C(=O)N(CCC(=O)O)c3ccccn3)ccc21`, for which the Potency result was “inactive”. As for `Cc1ccc(C(N)=O)cc1Nc1nccc(-c2cn(C(C)C)c3cnccc23)n1`, the Potency was 14.8 µM (active).
